Results from PubChem BioAssay (NCATS).
Several values for one entry are separate records, joined by “and”; a condition that tells them apart may be missing. Identical values can stand only once. Records with an inconclusive call do not appear. Entries that show only a call come without a potency. A structure can be active in one record and inactive in another. Activity calls are given as the source filed them. Calls follow the shape of the dose curve; as a rule, active = well fitted cell-killing curve with a large enough effect; inconclusive = small, poorly fitted or top-dose-only effect; inactive = flat fitted curve, though single readings scatter.

Assay: Cellular viability qHTS for adrenocortical cancer (ACC) cell line NCI-H295R (AID 1963990); also: nearly all actives have a fitted effect of over 60% in size
Conditions: CellTiter-Glo ATP luminescence, 48 h; series mostly up to 46.1 µM
Description: PI: Naris Nilubol, MD Surgical Oncology Program, National Cancer Institute (NCI) National Institute of Health (NIH), Bethesda, Maryland Adrenocortical cancer (ACC) is a rare malignancy with poor survival outcomes and few treatment options. Currently, mitotane is the only FDA-approved therapy for ACC. Although adjuvant radiation therapy is rarely utilized, it has the potential to improve survival in select cases. Through a quantitative high-throughput drug screen (qHTS), we identified auranofin (AF), a thioredoxin reductase (TXNRD) inhibitor, as a promising candidate drug. This study aims to evaluate whether AF can enhance the efficacy of radiation therapy in the treatment of ACC. Two human ACC cell lines, SW-13 and NCI-H295R, were screened using the National Center for Advancing Translational Sciences (NCATS) Pharmaceutical Collection (NPC) and the Mechanism Interrogation PlatE (MIPE) library (~4,991 compounds). CellTiter-Glo (Cat # G7570, Promega, Madison, WI) was utilized to measure cell viability. Described herein are the results of the corresponding viability assay.
PROTOCOL TABLE (as described by Inglese J, Shamu CE and Guy RK. 2007) SEQUENCE No. (e.g., 1, 2, 3, etc.); […] (e.g., Cells, Incubation, Reagent, etc.); VALUE; DESCRIPTION. 1; Cells; 5 uL; white, solid-bottom, 1536-well tissue-culture treated plates. 2; Time; overnight culture at 37C with 5% CO2. 3; Compounds and control; 23 nL; Kalypsis pin tool (Wako USA) equipped with a 1536-well pin head to transfer to the assay plates. 4; Time; 48 hours; 37C with 5% CO2. 5; Reagent; 4 uL; CellTiter-Glo luminescent substrate mix. 6; Time; 20 min at room temperature. 7; Detection; Luminescence; ViewLux plate reader NOTES (numbers refer to Sequence numbers above) 1. NCI-H295R cells were harvested from a T175 flask and resuspended in ITS-supplemented DMEM serum-free medium at a concentration of 300 000 cells/mL. Then 5 uL of resuspended cells were dispensed into each well of white, solid-bottom, 1536-well tissue-culture-treated plates using a multidrop combi dispenser. The plates were covered with stainless steel gasket lids. 2-3. The plates were cultured overnight at 37C with 5% CO2. Twenty-three nL of compounds (eight selected concentrations from the NPC / MIPE) or positive control (10 mM stock of bortezomib) in DMSO was transferred to each well of the assay plate using a pin tool (Kalypsys, San Diego, CA, USA). The final concentration of the compounds in the 5 uL assay volume ranged from 0.5 nM to 46 uM. 4-6. After 48 hours of incubation at 37C and 5% CO2, 4 uL of CellTilter-Glo luminescent substrate mix (Promega, Madison, WI, USA) was added to each well. Then the plates were incubated for 20 minutes at room temperature. 7. After incubation, luminescence was measured using a ViewLux plate reader (PerkinElmer, Waltham, MA, USA) with a clear filter was used to measure the number of metabolically competent cells. To determine compound activity in the qHTS assay, the titration-response data for each sample was plotted and modeled by a four-parameter logistic fit yielding IC50 and efficacy (maximal response) values. Raw plate reads for each titration point were normalized relative to positive control ([…], 100% inhibition) and DMSO-only wells (basal, 0%). REFERENCES: Inglese J, Shamu CE and Guy RK, Reporting data from high throughput screening of small molecule libraries, Nature Chemical Biology, 2007, 3(8): 438-441. doi.org/10.1038/nchembio0807-438.

SMILES | Potency
Cc1cc(C)c2c(c1)[C@@H](N(Cc1cc(C(F)(F)F)cc(C(F)(F)F)c1)c1nnn(C)n1)CCCN2CC1CCC(C(=O)O)CC1 (stereo not given in full) | inactive
O=C(/C=C\n1cnc(-c2cc(C(F)(F)F)cc(C(F)(F)F)c2)n1)NNc1ccccn1 | 3.98 µM (active)
CC(C)NCC(O)c1cc(O)cc(O)c1 (stereo not given) | inactive
C/C=C/C[C@@H](C)C(=O)[C@H]1C(=O)N[C@@H](C(C)C)C(=O)N(C)CC(=O)N(C)[C@@H](CC(C)C)C(=O)N[C@@H](C(C)C)C(=O)N(C)[C@@H](CC(C)C)C(=O)N[C@@H](C)C(=O)N[C@H](C)C(=O)N(C)[C@@H](CC(C)C)C(=O)N(C)[C@@H](CC(C)C)C(=O)N(C)[C@@H](C(C)C)C(=O)N1C | inactive
COc1ccc2cc(OCC3(C(=O)O)CN(C(=O)c4ccc(F)cc4)C3)ccc2c1 | inactive
Cc1ccc(C2=Nc3ccc(Cl)cc3OC2)cc1 | inactive
CC[C@H](C)C(=O)O[C@H]1C[C@@H](C)C=C2C=C[C@H](C)[C@H](CC[C@@H]3C[C@@H](O)CC(=O)O3)[C@H]21 | inactive and 17.8 µM (active)
CC(C)C[C@H](NC(=O)CNC(=O)c1cc(Cl)ccc1Cl)B1OC(=O)CC(CC(=O)O)(C(=O)O)O1 (stereo not given in full) | 0.355 µM (active)
O=C(NO)c1cnc(NC2(c3ccccc3)CC2)nc1 | 3.98 µM (active)
O=C(Cc1ccc(-c2ccc(OCCN3CCOCC3)cc2)cn1)NCc1ccccc1 | 0.178 µM (active)
CC(C)c1cc(-c2n[nH]c(=O)n2-c2ccc3c(ccn3C)c2)c(O)cc1O | 0.0126 µM (active)
O=c1[nH]c(=O)n([C@H]2C[C@H](O)[C@@H](CO)O2)cc1C(F)(F)F | inactive
OC[C@H]1O[C@@H](S[C@@H]2O[C@H](CO)[C@H](O)[C@H](n3cc(-c4cccc(F)c4)nn3)[C@H]2O)[C@H](O)[C@@H](n2cc(-c3cccc(F)c3)nn2)[C@H]1O | inactive
CC(=O)OCC(=O)[C@@]12OC(C)(C)O[C@@H]1C[C@H]1[C@@H]3C[C@H](F)C4=CC(=O)C=C[C@]4(C)[C@@]3(F)[C@@H](O)C[C@@]12C | inactive
O=C(OCc1ccccc1)c1ccccc1 | inactive
CC(C)(C)CC(C)(C)c1ccc(O)c(Cc2ccc(Cl)cc2Cl)c1 | 5.8 µM (active)
CS(=O)(=O)c1ccc([C@@H](O)[C@@H](CO)NC(=O)C(Cl)Cl)cc1 | inactive
COC(c1ccccc1)(c1ccccc1)[C@H](Oc1nc(C)cc(C)n1)C(=O)O | inactive
COc1ccc([C@@H](O)[C@@H](C)Oc2ccc([C@H]3O[C@H](c4ccc(O[C@H](C)[C@H](O)c5ccc(OC)c(OC)c5)c(OC)c4)[C@H](C)[C@H]3C)cc2OC)cc1OC | 1.78 µM (active)
CCC[C@@H]1C[C@@H](C(=O)N[C@@H]([C@H]2O[C@H](SC)[C@H](O)[C@@H](O)[C@H]2O)[C@H](C)Cl)N(C)C1 | inactive

SMILES | Potency
C#Cc1ccc(-c2ccccc2F)cc1 | inactive
O=C(NCCCCN1CCOCC1)c1cc2ccccc2o1 | inactive
CO[C@@]1(NC(=O)CSC[C@@H](N)C(=O)O)C(=O)N2C(C(=O)O)=C(CSc3nnnn3C)CS[C@@H]21 | inactive
C[C@H]1CNC(=O)c2cnn3ccc(nc23)N[C@H](C)c2cc(F)ccc2O1 | 8.91 µM (active)
Cc1cnc(Nc2ccc(N3CCN(C)CC3)cc2)nc1Nc1cccc(S(=O)(=O)NC(C)(C)C)c1 | 10 µM (active)
Cc1c(Cn2ccnc2)c2ccccc2n1CCC(=O)O | inactive
Cc1ccccc1C(C(=O)NC1CCCCC1)N(C(=O)CNc1ccc(C#N)cc1)c1cccc(F)c1 (stereo not given) | inactive
COC1=C(OC)C(=O)C(CCCCCCCCCCO)=C(C)C1=O | 2.91 µM (active) and 5.01 µM (active)
CC(NN)c1ccccc1 (stereo not given) | inactive
CN(C)CCN(C)C(=O)c1ccc(NC(=O)Nc2ccc(-c3nc(N4CCOCC4)c4ccn(CC(F)(F)F)c4n3)cc2)cc1 | 3.16 µM (active)
CN[C@@H]1[C@H](O[C@H]2[C@H](O[C@@H]3[C@@H](O)[C@H](O)[C@@H](N=C(N)N)[C@H](O)[C@H]3N=C(N)N)O[C@@H](C)[C@]2(O)C=O)O[C@@H](CO)[C@H](O)[C@H]1O | inactive
CCOC(=O)c1ccc(NC(=O)CN2CCCCC2)cc1 | inactive
C[C@H]1C[C@@H]2[C@H]([C@@H](O)C[C@@]3(C)[C@H]2CC[C@]3(O)C(=O)CO)[C@@]2(C)C=CC(=O)C=C12 | inactive
CCCCCOC(=O)Nc1nc(=O)n([C@@H]2O[C@H](C)[C@@H](O)[C@H]2O)cc1F | inactive
NCC1CCC(C(=O)Oc2ccc(CCC(=O)O)cc2)CC1 (stereo not given) | inactive
CCCCCCCCCCCCCCCC[N+](C)(C)Cc1ccccc1 | 8.2 µM (active)
CCOCc1nc2c(N)nc3ccccc3c2n1CC(C)(C)O | inactive
O=C1c2c(O)cccc2Cc2cccc(O)c21 | inactive
CCCn1cnc2c1c(=O)n(CCCCC(C)=O)c(=O)n2C | inactive
CC(C)OC(=O)C(C)(C)Oc1ccc(C(=O)c2ccc(Cl)cc2)cc1 | inactive
